Data on 15 compounds can be found in ChEMBL document CHEMBL1961873, “Compounds: GSK PKIS; Assays: Nanosyn kinase panel” (2012).

For assay [1], the target named is T1, Mitogen-activated protein kinase 12 (Homo sapiens) (UniProt P53778).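 Also: values are averaged p38gamma kinase inhibition readings, compounds tested at 1 µM.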
T1 sequence (whole entry): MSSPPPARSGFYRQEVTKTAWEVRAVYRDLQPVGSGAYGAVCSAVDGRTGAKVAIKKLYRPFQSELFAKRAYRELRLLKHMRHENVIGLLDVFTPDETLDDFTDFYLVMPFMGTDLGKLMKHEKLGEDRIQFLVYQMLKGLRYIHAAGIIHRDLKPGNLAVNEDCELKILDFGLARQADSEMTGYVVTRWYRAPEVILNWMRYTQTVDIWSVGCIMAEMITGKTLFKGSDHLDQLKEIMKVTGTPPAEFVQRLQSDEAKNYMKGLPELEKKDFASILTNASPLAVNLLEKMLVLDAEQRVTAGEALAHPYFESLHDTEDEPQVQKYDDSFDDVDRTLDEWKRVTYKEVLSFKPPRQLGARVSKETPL
The following applies: at 1 µM.

Assay [2] has as its target SRSF protein kinase 1 (Homo sapiens) (UniProt Q96SB4). The following applies: at 0.1 µM.
Assay [3] has the same target. The following applies: at 1 µM.
Assay [4] has as its target Phosphatidylinositol 4,5-bisphosphate 3-kinase catalytic subunit alpha isoform (Homo sapiens) (UniProt P42336). The following applies: at 0.1 µM.
Assay [5] has the same target. The following applies: at 1 µM.
Assay [6] addresses T2, Phosphatidylinositol 4,5-bisphosphate 3-kinase catalytic subunit delta isoform (Homo sapiens) (UniProt O00329).
T2 sequence (whole entry): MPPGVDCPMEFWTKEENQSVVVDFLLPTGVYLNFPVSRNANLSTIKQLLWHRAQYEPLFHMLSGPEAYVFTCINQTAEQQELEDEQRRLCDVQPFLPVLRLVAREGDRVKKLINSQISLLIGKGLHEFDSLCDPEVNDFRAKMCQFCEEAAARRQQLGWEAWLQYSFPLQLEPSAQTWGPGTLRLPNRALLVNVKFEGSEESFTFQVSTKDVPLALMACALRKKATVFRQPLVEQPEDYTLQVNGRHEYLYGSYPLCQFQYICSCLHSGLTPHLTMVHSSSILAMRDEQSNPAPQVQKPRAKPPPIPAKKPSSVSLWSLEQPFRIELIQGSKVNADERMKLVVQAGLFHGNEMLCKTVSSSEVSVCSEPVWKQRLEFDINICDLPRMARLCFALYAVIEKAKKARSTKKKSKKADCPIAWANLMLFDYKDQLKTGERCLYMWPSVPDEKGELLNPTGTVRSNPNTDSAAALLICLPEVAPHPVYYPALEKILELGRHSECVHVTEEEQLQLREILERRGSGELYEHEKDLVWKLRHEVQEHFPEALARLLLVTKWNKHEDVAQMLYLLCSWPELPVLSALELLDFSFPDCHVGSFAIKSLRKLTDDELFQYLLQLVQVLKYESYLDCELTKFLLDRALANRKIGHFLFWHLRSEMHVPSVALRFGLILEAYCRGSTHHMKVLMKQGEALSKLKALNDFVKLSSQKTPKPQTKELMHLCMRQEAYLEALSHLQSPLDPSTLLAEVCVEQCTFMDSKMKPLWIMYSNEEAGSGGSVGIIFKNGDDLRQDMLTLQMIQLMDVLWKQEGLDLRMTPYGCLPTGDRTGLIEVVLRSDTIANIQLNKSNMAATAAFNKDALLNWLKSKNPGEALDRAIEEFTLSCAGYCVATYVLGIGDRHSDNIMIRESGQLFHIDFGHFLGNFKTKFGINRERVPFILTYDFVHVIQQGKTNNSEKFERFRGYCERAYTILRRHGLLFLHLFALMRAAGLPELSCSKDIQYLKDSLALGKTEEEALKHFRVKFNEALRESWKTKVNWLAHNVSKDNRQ
The following applies: at 0.1 µM.

In assay [7] the target is T2, Phosphatidylinositol 4,5-bisphosphate 3-kinase catalytic subunit delta isoform (Homo sapiens). The following applies: at 1 µM.
Assay [8] deals with Phosphatidylinositol 4-kinase beta (Homo sapiens) (UniProt Q9UBF8). The following applies: at 0.1 µM.
The target is the same in assay [9]. The following applies: at 1 µM.
The target in assay [10] is Sphingosine kinase 1 (Homo sapiens) (UniProt Q9NYA1). The following applies: at 0.1 µM.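 Also: mean percent inhibition of SPHK1 activity, measured within the GSK PKIS screening panel.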
Sphingosine kinase 1 (Homo sapiens), sequence (Q9NYA1 whole entry): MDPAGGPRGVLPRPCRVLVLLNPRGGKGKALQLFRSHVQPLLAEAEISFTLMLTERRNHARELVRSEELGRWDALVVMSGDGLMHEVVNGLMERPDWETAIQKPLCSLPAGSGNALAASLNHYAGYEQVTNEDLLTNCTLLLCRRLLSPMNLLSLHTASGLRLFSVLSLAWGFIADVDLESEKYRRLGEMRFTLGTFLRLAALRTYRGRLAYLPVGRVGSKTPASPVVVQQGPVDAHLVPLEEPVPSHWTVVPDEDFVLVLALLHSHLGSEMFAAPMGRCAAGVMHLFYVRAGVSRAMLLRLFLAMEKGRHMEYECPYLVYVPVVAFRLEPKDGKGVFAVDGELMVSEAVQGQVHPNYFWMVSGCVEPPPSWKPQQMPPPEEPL

Phosphatidylinositol 4,5-bisphosphate 3-kinase catalytic subunit alpha isoform (Homo sapiens), sequence (P42336 whole entry, canonical isoform): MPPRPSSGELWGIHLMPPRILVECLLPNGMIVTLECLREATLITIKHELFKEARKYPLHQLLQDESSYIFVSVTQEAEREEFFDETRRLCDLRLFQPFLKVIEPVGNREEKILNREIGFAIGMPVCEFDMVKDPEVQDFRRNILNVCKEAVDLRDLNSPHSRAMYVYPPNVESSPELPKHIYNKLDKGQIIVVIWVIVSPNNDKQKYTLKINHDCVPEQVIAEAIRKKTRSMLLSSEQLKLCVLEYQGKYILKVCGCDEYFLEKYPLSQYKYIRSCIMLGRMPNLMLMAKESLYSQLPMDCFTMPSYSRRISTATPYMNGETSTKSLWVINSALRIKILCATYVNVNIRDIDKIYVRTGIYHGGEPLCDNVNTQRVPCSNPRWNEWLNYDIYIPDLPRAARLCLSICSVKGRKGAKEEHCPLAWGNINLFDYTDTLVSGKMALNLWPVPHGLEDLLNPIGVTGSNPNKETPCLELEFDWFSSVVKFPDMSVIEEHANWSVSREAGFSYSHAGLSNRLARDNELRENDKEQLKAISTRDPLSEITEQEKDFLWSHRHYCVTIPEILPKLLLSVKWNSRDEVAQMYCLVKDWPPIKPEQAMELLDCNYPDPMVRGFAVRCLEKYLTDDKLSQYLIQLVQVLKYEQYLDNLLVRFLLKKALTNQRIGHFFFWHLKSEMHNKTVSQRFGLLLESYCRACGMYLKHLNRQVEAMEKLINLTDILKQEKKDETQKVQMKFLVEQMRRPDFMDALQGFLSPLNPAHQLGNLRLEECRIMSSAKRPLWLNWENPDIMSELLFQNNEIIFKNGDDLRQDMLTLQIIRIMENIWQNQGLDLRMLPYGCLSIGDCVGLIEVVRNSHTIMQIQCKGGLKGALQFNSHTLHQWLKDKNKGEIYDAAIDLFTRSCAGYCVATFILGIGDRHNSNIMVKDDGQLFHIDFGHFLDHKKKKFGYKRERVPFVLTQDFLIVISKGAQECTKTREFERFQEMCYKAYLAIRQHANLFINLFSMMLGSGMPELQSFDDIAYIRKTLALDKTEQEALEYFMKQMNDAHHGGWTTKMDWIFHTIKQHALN
SRSF protein kinase 1 (Homo sapiens), sequence (Q96SB4 whole entry): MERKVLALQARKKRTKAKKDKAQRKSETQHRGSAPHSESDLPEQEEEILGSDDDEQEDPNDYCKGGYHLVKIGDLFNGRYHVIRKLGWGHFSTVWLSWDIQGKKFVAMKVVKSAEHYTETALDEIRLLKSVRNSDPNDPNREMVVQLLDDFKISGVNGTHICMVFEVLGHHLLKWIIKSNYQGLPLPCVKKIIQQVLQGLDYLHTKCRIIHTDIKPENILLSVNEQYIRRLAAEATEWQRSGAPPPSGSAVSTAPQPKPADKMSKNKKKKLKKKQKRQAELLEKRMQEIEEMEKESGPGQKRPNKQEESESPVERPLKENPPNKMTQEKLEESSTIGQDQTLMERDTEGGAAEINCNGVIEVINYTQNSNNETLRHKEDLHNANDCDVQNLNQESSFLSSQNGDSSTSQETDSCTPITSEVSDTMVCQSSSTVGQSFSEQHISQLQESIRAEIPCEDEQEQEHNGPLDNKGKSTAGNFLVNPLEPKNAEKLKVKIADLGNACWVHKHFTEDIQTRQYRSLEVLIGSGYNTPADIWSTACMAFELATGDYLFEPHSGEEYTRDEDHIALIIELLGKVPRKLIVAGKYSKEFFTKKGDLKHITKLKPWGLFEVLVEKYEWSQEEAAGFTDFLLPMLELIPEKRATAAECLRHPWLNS
Phosphatidylinositol 4-kinase beta (Homo sapiens), sequence (Q9UBF8 2-816 limits assumed): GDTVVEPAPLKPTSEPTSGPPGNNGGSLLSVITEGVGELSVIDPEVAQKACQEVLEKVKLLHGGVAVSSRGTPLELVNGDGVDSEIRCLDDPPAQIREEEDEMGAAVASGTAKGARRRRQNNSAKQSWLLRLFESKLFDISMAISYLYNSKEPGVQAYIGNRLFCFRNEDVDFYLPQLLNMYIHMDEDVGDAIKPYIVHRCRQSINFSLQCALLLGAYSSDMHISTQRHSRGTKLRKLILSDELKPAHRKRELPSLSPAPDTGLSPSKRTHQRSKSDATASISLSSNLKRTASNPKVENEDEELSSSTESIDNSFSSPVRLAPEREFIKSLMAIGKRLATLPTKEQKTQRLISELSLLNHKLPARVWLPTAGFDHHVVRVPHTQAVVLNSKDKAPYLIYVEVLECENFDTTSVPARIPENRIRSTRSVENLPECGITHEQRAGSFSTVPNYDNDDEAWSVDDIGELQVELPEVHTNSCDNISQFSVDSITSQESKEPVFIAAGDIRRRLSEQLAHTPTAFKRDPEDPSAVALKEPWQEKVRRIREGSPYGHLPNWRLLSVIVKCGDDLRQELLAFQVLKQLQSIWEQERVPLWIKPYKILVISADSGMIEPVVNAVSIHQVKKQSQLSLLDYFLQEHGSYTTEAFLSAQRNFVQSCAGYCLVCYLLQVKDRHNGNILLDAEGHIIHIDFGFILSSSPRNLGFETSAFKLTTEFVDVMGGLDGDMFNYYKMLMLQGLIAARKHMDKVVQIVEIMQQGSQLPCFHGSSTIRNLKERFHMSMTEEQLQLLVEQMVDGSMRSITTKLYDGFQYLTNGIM

As to `COc1ccccc1-c1cc(/C=C2\C(=O)Nc3ncc(Br)cc32)cc(Br)c1O`, the inhibition (usually the drop in the measured response relative to a control, in per cent) in assay [1] was 4.01%; in assay [2] it was -2.27%; in assay [3] it was -5.25%; in [4] it was 8.24%; in [5] it was 18.6%; in [6] it was 7.45%. The inhibition in assay [7] is 13.9%; in [8], -5.01%; in [9], 7.13%; in [10], 0.8%.

Take `COc1cc(N2CCN(C(C)C)CC2)ccc1Nc1nc(Nc2cccc(F)c2C(=O)O)c2cc[nH]c2n1`: the inhibition in assay [1] is 1.52%; in [2], -1.29%; in [3] it was 5.69%; in assay [4], 2.86%; in assay [5], 4.42%; in [6] it was -0.59%. Besides, the inhibition in assay [7] was -3.11%; in [8], 2.44%; in assay [9] it was 0.72%; in [10], -1.3%.

Regarding `COc1ccc2ncn(-c3cc(O[C@H](C)c4ccccc4C(F)(F)F)c(C(N)=O)s3)c2c1`, the inhibition in assay [1] was -0.21%; in assay [2], -0.66%; in assay [3] it was -1.2%; in assay [4], 0.29%; in [5], 4.81%; in [6], 2.14%. For the same compound, the inhibition is 12.2% in assay [7], -1.47% in assay [8], 1.85% in assay [9] and -1.01% in [10].

Regarding `OCCCNc1nccc(-c2c(-c3ccc(F)cc3)nn3cc(C(F)(F)F)ccc23)n1`, the inhibition was 2.13% in assay [1]; -1.12% in [2]; -3.43% in assay [3]; 2.12% in [4]; 2.75% in assay [5]; 4.76% in assay [6]. In addition, the inhibition in assay [7] was 4.87%; in assay [8] it was 4.2%; in assay [9], -3.41%; in assay [10] it was -0.34%.

As for `COc1ccc(Nc2ncc(-c3ccccc3)o2)cc1OC`, the inhibition is 1.14% in [1]; -1.72% in assay [2]; -3.33% in assay [3]; -2.31% in [4]; 0.95% in assay [5]; 0.94% in assay [6]. Also, the inhibition is 4.48% in assay [7], 2.22% in [8], 4.24% in [9] and -0.27% in [10].

Regarding `N#Cc1ccc2c(-c3ccnc(NC4CC4)n3)c(-c3ccc(F)cc3)nn2c1`, the inhibition was 1.13% in [1]; -1.5% in assay [2]; -2.4% in assay [3]; 0.7% in assay [4]; 0.6% in assay [5]; -0.45% in assay [6]. The inhibition in [7] was -0.14%; in assay [8], -2.01%; in assay [9], -0.71%; in assay [10], 3.55%.

For `NS(=O)(=O)c1cccc(N/C=C2\C(=O)Nc3ccccc32)c1`, the inhibition is 2.84% in assay [1]; -2.16% in assay [2]; -4.31% in [3]; 4.33% in [4]; 7.3% in assay [5]; 4.26% in assay [6]. In addition, the inhibition in assay [7] was 7.6%; in assay [8], -1.97%; in assay [9] it was 2.07%; in [10], 7.2%.

`CS(=O)(=O)Nc1ccc(-c2ccc3c(NC(=O)C4CC4)n[nH]c3c2)cc1`: the inhibition is 2.05% in assay [1]; -1.28% in [2]; -3.34% in assay [3]; 2.67% in assay [4]; 4.34% in assay [5]; 0.92% in assay [6]. Besides, the inhibition in assay [7] was 1.63%; in assay [8], -0.54%; in [9], -0.98%; in assay [10], 2.34%.

In the case of `CNC(=O)c1sc(-n2cnc3cc(OC)c(OC)cc32)cc1OCc1ccccc1C(F)(F)F`, the inhibition was 1.74% in assay [1]; -2.64% in assay [2]; -0.97% in assay [3]; 3.44% in assay [4]; 4.4% in assay [5]; 0.73% in assay [6]. Further, the inhibition in assay [7] was 6.41%; in assay [8], 6.54%; in [9] it was 0.66%; in assay [10] it was -7.75%.

With `CCS(=O)(=O)c1ccc(OC)c(Nc2ncc(-c3cccc(C(C)=O)c3)o2)c1`, the inhibition in assay [1] is 1.14%; in assay [2], -0.6%; in [3] it was 4.89%; in [4], 2.7%; in assay [5] it was 1.8%; in assay [6], 0.22%. The inhibition in [7] was -1.96%; in assay [8], 2.44%; in assay [9] it was -1.58%; in assay [10], 13.1%.

Turning to `c1ccc(-c2n[nH]cc2-c2ccnc(-c3ccc(OCCn4ccnc4)cc3)c2)nc1`, the inhibition in assay [1] was 0.72%; in assay [2], 0.42%; in assay [3] it was -0.94%; in [4], 0.67%; in assay [5], 3.3%; in assay [6], 1.43%. The inhibition is 1.91% in assay [7], -2.63% in assay [8], 7.03% in assay [9] and 2.34% in assay [10].

On to `Cc1cc(O)cc(C)c1/C=C/c1cncc(C(=O)OC(C)(C)C)c1`, for which the inhibition in assay [1] was 1.7%; in [2] it was -1.51%; in [3], 0.59%; in assay [4] it was 5.51%; in [5], 7.91%; in assay [6], 5.19%. The inhibition stood at 6.21% in assay [7], 1.7% in assay [8], 3.49% in [9] and 2.8% in assay [10].

For the compound `Cc1c2ccc(N(C)c3ccnc(Nc4cccc(S(N)(=O)=O)c4)n3)cc2nn1C`, the inhibition in [1] is 3.53%; in assay [2] it was -1.71%; in [3] it was -3.4%; in assay [4] it was 4.71%; in [5], 14.4%; in [6] it was 6.47%. The inhibition in [7] turned out to be 29.9%; in [8], 0.59%; in assay [9] it was 1.94%; in [10], 1.12%.

As to `Cc1nnc(-c2cccc(-c3ccc(C(=O)NCC4CC4)cc3)c2)o1`, the inhibition was 2.67% in assay [1]; -0.9% in assay [2]; 2.29% in assay [3]; 2.25% in [4]; 2.72% in [5]; -0.87% in assay [6]. Also, the inhibition in assay [7] is -2.41%; in [8], -0.63%; in assay [9], -1.44%; in assay [10], -1.27%.

Turning to `COC(=O)Nc1nc2cc(Oc3ccc(NC(=O)Nc4ccccc4)cc3)ccc2[nH]1`, the inhibition in assay [1] is 1.26%; in assay [2], -2.23%; in assay [3], -0.94%; in assay [4], 3.19%; in assay [5] it was 0%; in [6], 0.3%. The inhibition in assay [7] was 0.14%; in assay [8], 3.09%; in assay [9] it was 2.26%; in assay [10], -0.55%.
